Bioassay records (PubChem BioAssay)
phage Ecoli inh: growth loss of phage-infected E. coli, primary screen, RecBCD inhibitor project, absorbance, with phage, HTS. inhibition, % at 11.9 µM. actives 0.26% (n = 360,000). AID 651602, 2012; in the data active means inhibition above about 11%
E coli growth-1: E. coli V3065 growth inhibition, primary screen, counter-screen for AddAB inhibitor project, absorbance, OD600 | 18 h | inhibition, % at 11.9 µM | actives 0.27% (n = 330,000);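 active means inhibition above the campaign's mean inhibition across all tested compounds plus 3 SD, cut at about 9.9% in these data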;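 further: uninfected addAB+ strain grown without phage in ampicillin broth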
Tat transport: E. coli Tat export inhibitors, primary screen, MC4100, TorA-mCherry reporter, fluorescence, single point; inhibition, % at 10 µM; actives 0.036% (n = 340,000); AID 488895, 2010;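 active means mean replicate inhibition at least 50% and at least half of replicates individually reaching 50%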;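 further: exported cargo escapes ClpAP degradation while cytoplasmic cargo is degraded and loses fluorescence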
E coli growth-2: E. coli growth inhibition, primary screen, OD600 | Escherichia coli growth, 23 h; active compounds read low | OD600 absorbance (no concentration beside the values) | AID 1053175, 2014 | actives 0.21% (n = 330,000);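 active means OD600 absorbance below the run mean of sample wells minus 3.6 SD, in any replicate, cut at about 0.56 in these data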
AddAB inh: growth inhibition of E. coli expressing H. pylori AddAB, primary screen, AddAB inhibitor project, absorbance. actives 0.29% (n = 330,000). inhibition, % at 11.9 µM; in the data active means inhibition above about 12%
RecBCD conf: growth loss of phage-infected RecBCD+ E. coli, confirmation, RecBCD inhibitor project, absorbance, E. coli V66, T4 gene 2 phage; inhibition, % at 11.9 µM; AID 651982, 2013; E. coli V66 + T4 2- phage, growth OD; shares compounds with phage Ecoli inh; actives 45% (n = 890);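 active means mean inhibition over triplicates exceeding the hit threshold derived in the original primary screen, cut at about 11% in these data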
Ecoli viability: E. coli viability inhibition, counter-screen for RecBCD inhibitor project, absorbance, high throughput; shares compounds with phage Ecoli inh; absorbance (OD) growth; inhibition, % at 11.9 µM; actives 29% (n = 890); AID 651983, 2013; in the data active means inhibition above about 20%;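 further: E. coli strain V66 grown with compound alone and no phage infection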
AddAB counter: growth loss of phage-infected AddAB-carrying E. coli, confirmation, counter-screen for RecBCD inhibitor project, absorbance, E. coli V3065, T4 phage. shares compounds with phage Ecoli inh. E. coli expressing H. pylori AddAB + T4 phage, OD growth; gene 2 mutant T4, recBCD-deleted host. inhibition, % at 11.9 µM. actives 45% (n = 890). AID 651984, 2013;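 active means mean inhibition above the solvent-only control wells' mean plus 3 SD, cut at about 22% in these data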;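 further: higher means less bacterial growth from phage killing when AddAB is blocked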
Of the large screens only hits and unclear results are named; the others gave an inactive call (follow-up assays come after a bar, where shown). Most compounds without a hit are left out; they make up all but 0.5% or so of the library.

CCN1CC2C3C(=O)N(C)C(=O)C3[C@](Cc3ccccc3)(C1=O)N2C(=O)c1ccc(C)cc1 (stereo partly specified)	none (no result: phage Ecoli inh, E coli growth-1, Tat transport, AddAB inh)
CCC(=O)NC(c1ccco1)c1cc(Br)c2cccnc2c1O (stereo unspecified)	phage Ecoli inh 19.6 (no result: E coli growth-1, Tat transport, E coli growth-2, AddAB inh) | RecBCD conf inactive | Ecoli viability inactive | AddAB counter inactive
Nc1ccc(S(=O)(=O)Nc2ncccn2)cc1	phage Ecoli inh 11 | RecBCD conf inactive | Ecoli viability inactive | AddAB counter inactive
O=[N+]([O-])c1ccc(Cl)c2cccnc12	none
O=S(=O)(Oc1ccccc1)c1cccnc1	phage Ecoli inh 100.7 | RecBCD conf inactive | Ecoli viability inactive | AddAB counter inactive
CC(C)NC(=O)N(C)CC1Oc2c(NS(=O)(=O)c3ccc(F)cc3)cccc2C(=O)N(C(C)CO)CC1C (stereo unspecified)	none (no result: phage Ecoli inh, E coli growth-1, Tat transport, AddAB inh)
O=C(CCSc1nc2ccccc2s1)N/N=C/c1c(O)ccc2ccccc12	phage Ecoli inh 16.8, E coli growth-1 12.1 (no result: E coli growth-2) | RecBCD conf inactive | Ecoli viability inactive | AddAB counter inactive
O=C(C1=CC(C2CCCCC2)CC(OCc2ccc(CO)cc2)O1)N1CCOCC1 (stereo unspecified)	none (no result: phage Ecoli inh, E coli growth-1, Tat transport, AddAB inh)
O=C1C2C(C(=O)N1/N=C/c1ccc([N+](=O)[O-])o1)C1C=CC2C12CC2 (stereo unspecified)	none (no result: E coli growth-2)
CC(C)NC(=S)Nc1ccc(S(=O)(=O)Nc2ncccn2)cc1	none
COc1cccc2cc(C(=O)Nc3ccccc3C)c(=NNS(=O)(=O)c3ccccc3)oc12	none (no result: phage Ecoli inh, E coli growth-1, Tat transport, AddAB inh)
CCC(=O)Nc1ccc(CCC(=O)N2CCCC2)cc1	phage Ecoli inh 24 | RecBCD conf inactive | Ecoli viability inactive | AddAB counter inactive
C#CCOCCOCCOCCNc1nc(N2CCN(C(=O)C(C(C)O)n3cc(C(N)CCCCN)nn3)CC2)nc(N2CCN(C(=O)C(C(C)O)n3cc(C(N)CCCCN)nn3)CC2)n1 (stereo unspecified)	none (no result: phage Ecoli inh, E coli growth-1, Tat transport, AddAB inh)
Cc1[nH]n(-c2ccccc2)c(=O)c1C=Nc1ccc(S(=O)(=O)Nc2nccs2)cc1	phage Ecoli inh 15 | RecBCD conf inactive | Ecoli viability inactive | AddAB counter 26
CC1C=C[C@](Cc2ccccc2)(C(=O)NCC2CC2)N1C(=O)c1ccccc1 (stereo partly specified)	none (no result: phage Ecoli inh, E coli growth-1, Tat transport, AddAB inh)
Cc1cc(C)c(S(=O)(=O)N/N=C/c2ccc([N+](=O)[O-])o2)c(C)c1	none (no result: E coli growth-1, E coli growth-2, AddAB inh)
Cc1nc(N/N=C/c2ccccn2)sc1C	phage Ecoli inh 16, E coli growth-1 18, AddAB inh 20 (no result: Tat transport, E coli growth-2) | RecBCD conf inactive | Ecoli viability inactive | AddAB counter inactive
CCCC(=O)NC(c1ccc(OC)c(OC)c1)c1cc(Cl)c2cccnc2c1O (stereo unspecified)	phage Ecoli inh 14.1, E coli growth-1 10.6 | RecBCD conf inactive | Ecoli viability inactive | AddAB counter inactive
NS(=O)(=O)c1ccc(NC(=S)Nc2ccc(S(=O)(=O)Nc3nccs3)cc2)cc1	phage Ecoli inh 11.4 (no result: E coli growth-1, Tat transport, E coli growth-2, AddAB inh) | RecBCD conf inactive | Ecoli viability inactive | AddAB counter inactive
O=C(N/N=C/c1cc2c3c(c1O)CCCN3CCC2)c1ccccc1O	phage Ecoli inh 25 (no result: E coli growth-1, E coli growth-2, AddAB inh) | RecBCD conf inactive | Ecoli viability inactive | AddAB counter inactive
Cn1cc(S(=O)(=O)N2CCc3ccccc32)cc1C(=O)NC1CCCCC1	phage Ecoli inh 98 | RecBCD conf inactive | Ecoli viability inactive | AddAB counter inactive
CC(=O)N1N=C(c2cccc(NS(C)(=O)=O)c2)CC1c1cccs1 (stereo unspecified)	none
COc1ccc(C=NNC(=O)c2ccc3c(c2)OCCO3)cc1[N+](=O)[O-]	none (no result: phage Ecoli inh, E coli growth-1, Tat transport, AddAB inh)
COc1cccc(-c2cnc(C(O)c3cc(C)cc(C)c3)[nH]2)c1 (stereo unspecified)	phage Ecoli inh 13 (no result: E coli growth-1, Tat transport, E coli growth-2, AddAB inh) | RecBCD conf inactive | Ecoli viability inactive | AddAB counter inactive
O=C(NCc1cccnc1)Nc1cccc(C(F)(F)F)c1	none (no result: E coli growth-1, AddAB inh)
Cc1ccc(S(=O)(=O)N2CCOCC2)cc1NC(=O)CNCc1ccc(Cl)cc1Cl	phage Ecoli inh 12 | RecBCD conf inactive | Ecoli viability inactive | AddAB counter inactive
Cc1nc(NN=Cc2ccccn2)sc1C	none (no result: phage Ecoli inh, E coli growth-1, Tat transport, AddAB inh)
O=C(Nc1cc(Cl)ccc1O)c1snnc1-c1ccccc1	phage Ecoli inh 14, E coli growth-1 9.8 | RecBCD conf inactive | Ecoli viability inactive | AddAB counter inactive
CC(=NNc1nc2ccccc2s1)c1ccncn1	phage Ecoli inh 26.5 (no result: E coli growth-1, E coli growth-2, AddAB inh) | RecBCD conf 16.8 | Ecoli viability inactive | AddAB counter 25.3
